Source: PubChem BioAssay

Assay: small molecules captured by biotinylated probe aFGF2 – biochemical, small-molecule microarray, fluorescence 635/667, stem cell growth factor project, primary screen (AID 1067);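 note: measures binding of biotinylated aFGF2 protein to printed compounds on slides; z-score merges feature fluorescence and signal-to-noise across triplicate slides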
Details: higher = more signal
COc1cc(COC(C)=O)ccc1OC(C)=O showed a composite z-score of 0.188.
COc1ccccc1CN1C(=O)c2ccccc2[C@@H](C(=O)NC2CC2)[C@@H]1c1ccc(CO)cc1 gave a composite z-score of 0.0233.
In the case of CCCC[C@@H]1C[C@H]1[C@@H](NC(=O)c1ccco1)c1ccccc1C(F)(F)F, the composite z-score is reported as 0.806.
In the case of O=C1C2C=CC(C(O)c3cc(C(F)(F)F)cc(C(F)(F)F)c3)N(n3cnnc3)C2C(=O)N1Cc1ccccc1 (stereo not drawn), the composite z-score is reported as -0.0628.
For CN(C)CCCCCCNC(=O)[C@H]1C[C@H]2C(=O)N3CCC[C@H]3C(=O)N2[C@H]1c1ccc(O)cc1, the composite z-score was 0.0082.
O=C1O[C@H](c2ccccc2)[C@H](c2ccccc2)N2[C@H]1[C@@H](C(=O)N1CCCCCCC1)[C@]1(C(=O)Nc3ccc(C#CCCO)cc31)[C@H]2c1ccccc1OCCO gave a composite z-score of 1.08.
For C#C[C@H](O[Si](C#Cc1ccc(Oc2ccccc2)cc1)(C(C)C)C(C)C)c1ccccc1, the composite z-score was -0.0613.
COC(=O)[C@@]1(Cc2ccc(F)cc2)[C@H]2c3cc(C(=O)N(C)C)n(Cc4ccc(Cl)c(C(F)(F)F)c4)c3C[C@H]2CN1C(=O)c1ccccc1 showed a composite z-score of -0.0355.
